Compound activity: PubChem, Broad Institute
In the library only some 2.9% were active in any assay of this set; here they are far more common.
Vif inh – blocks HIV Vif function; HEK293T cells, Vif self-association by quenched fluorescence, imaging, 24 h; inhibition, % at 7.49 µM; 340,000 tested, 0.35% active; in the data active = inhibition above about 50%, passing the limit was not always enough; inconclusive = no clear call, values can overlap the other calls; inactive = below about 31%
esBAF inh – blocks esBAF chromatin remodeling in mouse ES cells; Bmi1-luciferase knock-in reporter, 24 h; 100% = twice the neutral-well signal; reporter increase, % at 12.5 µM; 350,000 tested, 2% active; AID 602393; in the data active = activation above about 40%; inconclusive = no clear call, values can overlap the other calls;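 also: a rise in the Bmi1 reporter signal indicates esBAF inhibition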
PvdQ inh – blocks Pseudomonas aeruginosa PvdQ acylase activity | purified PvdQ acylase, fluorescence plate reader | inhibition, % at 10 µM | 340,000 tested, 0.063% active; in the data active = inhibition above about 30%, passing the limit was not always enough; inconclusive = no clear call, values can overlap the other calls
MITF act – MITF TRPM1 promoter activation in melanoma cells; 300,000 tested, 0.75% active; AID 588334; activation, % at 12.5 µM; SK-MEL-5 TRPM1-promoter luciferase, 24 h; % of positive control, neutral wells = 0;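 active = mean activation of at least 80% with every replicate also reaching 80%; inconclusive = mean reaches 80% but some replicate falls short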
N-glyco inh – N-linked glycosylation inhibition | D54 ERlucT glycosylation luciferase reporter, 24 h; percent of 100 nM tunicamycin response | reporter increase, % at 12.5 µM | 360,000 tested, 0.23% active;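 active = mean luciferase reporter signal, scaled so untreated is 0 and the glycosylation-blocking control 100, at or above a set limit in every replicate; inconclusive = mean reaches the limit but not every replicate does; inactive = mean below the limit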;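 also: luciferase carries N-glycosylation sites so blocking glycosylation raises the light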
Wnt act – activators of Wnt/beta-catenin signaling; activation, % at 9.35 µM; Wnt/beta-catenin reporter cell assay, activator, plate reader; 300,000 tested, 1.2% active; in the data active = activation above about 30%, passing the limit was not always enough; inconclusive = no clear call, values can overlap the other calls
Of the large screens only hits and unclear results are named; the others gave an inactive call.

C[C@H]1CN([C@@H](C)CO)C(=O)Cc2cc(NC(=O)Nc3ccccc3)ccc2O[C@H]1CN(C)CC1CCCCC1	none (no result: Vif inh, PvdQ inh, MITF act, N-glyco inh, Wnt act)
Cc1ccc(NC(=O)c2ccc(OC(=O)c3ccco3)cc2)cc1	esBAF inh 53.9, MITF act 120.5
FC(F)(F)c1cc(-c2cccs2)nc2cc(-c3ccccc3)nn12	none
COc1ccc(OC)c(/C=N/N(C)c2ccccc2)c1	esBAF inh 73, MITF act 96 (no result: Vif inh, Wnt act)
CC(C)c1cn(CC[C@@H]2CC[C@H](NS(=O)(=O)c3ccc(Cl)cc3)[C@@H](CO)O2)nn1	none (no result: Vif inh, PvdQ inh, MITF act, N-glyco inh, Wnt act)
COc1ccc(-c2cnc3c(c2)C(=O)N([C@@H](C)CO)C[C@@H](C)[C@@H](CN(C)C(=O)Cc2ccccn2)O3)cc1	none (no result: Vif inh, PvdQ inh, MITF act, N-glyco inh, Wnt act)
Cn1ccc2cc(OCc3ccccc3)ccc21	esBAF inh 49
COc1ccc(OC(=O)c2cc3ccccc3o2)cc1	none (no result: Wnt act)
c1ccc(SCc2nc(-c3ccncc3)no2)cc1	MITF act 91
CCCNC(=O)N(C)C[C@@H]1Oc2ncc(-c3ccc(F)cc3)cc2C(=O)N([C@H](C)CO)C[C@H]1C	none (no result: Vif inh, PvdQ inh, MITF act, N-glyco inh, Wnt act)
O=C(OCC(=O)c1cccc2ccccc12)c1ccc(CO)cc1	MITF act 136.7 (no result: Vif inh, esBAF inh)
O=C1/C(=C\c2ccc(Br)o2)Cc2ccccc21	Wnt act 41
CCSc1nnc2c(n1)OC(C)(C)Nc1ccccc1-2	esBAF inh 48
COc1ccccc1S(=O)(=O)N[C@H]1CC[C@@H](CC(=O)NCc2cccc(F)c2)O[C@@H]1CO	none (no result: Vif inh, PvdQ inh, MITF act, N-glyco inh, Wnt act)
OCc1cn(-c2ccccc2)nc1-c1cc2ccccc2o1	esBAF inh inconclusive, Wnt act 57
C/C(=N\NC(=O)c1ccccn1)C12CC3CC(CC(C3)C1)C2	esBAF inh 49
O=C(Nc1ccc2oc(-c3ccc(Cl)c(Cl)c3)nc2c1)c1ncn[nH]1	esBAF inh 52.0, Wnt act 42.1 (no result: Vif inh)
Cc1cccc(-n2ncc3c(NCc4cccnc4)ncnc32)c1	esBAF inh 88
CCOC(=O)c1c(C)[nH]c(C(=O)OCc2ccccc2F)c1C	MITF act inconclusive
C[C@@H]1CCCCO[C@@H](CN(C)Cc2ccc3c(c2)OCO3)[C@H](C)CN([C@@H](C)CO)C(=O)c2cc(NC(=O)c3ccccc3)ccc2O1	none (no result: Vif inh, PvdQ inh, MITF act, N-glyco inh, Wnt act)
COc1cccc(Nc2ncnc3sc(C)cc23)c1	esBAF inh 65.8
O=C(Nc1ccc(Cl)cc1)Nc1nnc(Cc2ccc([N+](=O)[O-])cc2)s1	Wnt act 48 (no result: esBAF inh)
CCS(=O)(=O)N1[C@H](C#N)[C@@H](c2ccc(C#CC(C)C)cc2)[C@H]1CO	none (no result: Vif inh, PvdQ inh, MITF act, N-glyco inh, Wnt act)
Cc1ccc(NC(=O)c2cc3c(s2)CCCC3)cc1	esBAF inh inconclusive, MITF act 148, Wnt act 61
Cc1ccc(S(=O)(=O)N(C)C[C@@H]2OCCCC[C@H](C)Oc3ccc(NC(=O)NC4CCCCC4)cc3C(=O)N([C@H](C)CO)C[C@H]2C)cc1	none (no result: Vif inh, PvdQ inh, MITF act, N-glyco inh, Wnt act)
CCCC#Cc1ccc2c(c1)COc1c3ccccc3nn1-2	Wnt act inconclusive
COc1ccc(/C(N)=N/OC(=O)c2ccc(Br)o2)cc1	esBAF inh 58
O=C(OCC(=O)c1ccccc1Br)c1ccncc1	none
Cc1ccc(-n2ncc3c(NCc4cccnc4)ncnc32)cc1C	esBAF inh 74.5
CC(C)(C)c1ccc(C(=O)Nc2cccc(S(=O)(=O)NC3=NCCC3)c2)cc1	none
C[C@H](CO)N1C[C@H](C)[C@@H](CN(C)C(=O)C2CCCCC2)OCCCC[C@H](C)Oc2ccc(NC(=O)Nc3ccccc3)cc2C1=O	none (no result: Vif inh, PvdQ inh, MITF act, N-glyco inh, Wnt act)
O=C(Nc1ccn(-c2ccccc2)n1)c1ccccc1Br	esBAF inh 69, Wnt act inconclusive
CCN1C(=O)[C@H]2[C@@H](c3ccc(C)cc3)N3C(=O)N(c4ccccc4)C(=O)[C@@]3(CC)[C@H]2C1=O	none
O=C(C[C@H]1C[C@H]2c3cc(NC(=O)NC4CCCC4)ccc3O[C@H]2[C@H](CO)O1)NC1CCCC1	none (no result: Vif inh, PvdQ inh, MITF act, N-glyco inh, Wnt act)
COC(=O)C[C@H]1CC[C@H]2[C@H](COc3ccc(NC(=O)Nc4c(C)noc4C)cc3C(=O)N2C)O1	none (no result: Vif inh, PvdQ inh, MITF act, N-glyco inh, Wnt act)
O=C(CN1CCOCC1)N/N=C/c1cc2ccccc2nc1Cl	none (no result: esBAF inh, Wnt act)
COc1ccc(-c2ccn(-c3cccc(F)n3)n2)cc1	esBAF inh 54
CCOC(=O)N1CCN(c2nc3ccccn3c(=O)c2C=O)CC1	PvdQ inh 31.2
COc1ccc(NC(=O)N(C)C[C@@H]2Oc3ncc(-c4ccc(F)cc4)cc3C(=O)N([C@H](C)CO)C[C@@H]2C)cc1	none (no result: Vif inh, PvdQ inh, MITF act, N-glyco inh, Wnt act)
CO[C@H]1CN(C)C(=O)c2ccc(NC(=O)Cc3ccccc3)cc2OC[C@@H](C)N(C(=O)c2ccccc2F)C[C@H]1C	none (no result: Vif inh, PvdQ inh, MITF act, N-glyco inh, Wnt act)
N#CCCn1nnc2ccccc21	none (no result: MITF act, Wnt act)
CN=C(c1ccco1)n1c(=S)nc(-c2ccco2)n(C)c1=S	none
COC(=O)c1c(NC(=O)c2ccc(C)cc2)csc1C	Wnt act 36 (no result: esBAF inh, MITF act)
O=C(NCCO)c1ccc2c3n(nc2c1)-c1ccc(Cl)cc1CO3	esBAF inh 68, MITF act 84, Wnt act 51 (no result: Vif inh)
O=C1[C@H]2[C@@H](c3ccc(F)cc3)N3C(=O)N(c4cccc(Br)c4)C(=O)[C@@]3(Cc3ccccc3)[C@H]2C(=O)N1C1CCCCC1	N-glyco inh 67
CC(C)(C)c1ccc(-c2noc(-c3ccno3)n2)cc1	MITF act 117.9
Cc1ccc(Nc2cc(=O)[nH]c(=O)[nH]2)cc1C	Vif inh 57
CC(C)C#Cc1cnc2c(c1)C(=O)N([C@@H](C)CO)C[C@H](C)[C@H](CN(C)Cc1cncnc1)O2	none (no result: Vif inh, PvdQ inh, MITF act, N-glyco inh, Wnt act)
CCN(CC)C(=O)c1sc2nc(-c3cccs3)cc(-c3cccs3)c2c1N	Vif inh 82.8
CNc1nc(-c2ccc3c(c2)CCN3C(=O)c2ccc(F)cc2)cs1	esBAF inh 52
Cc1cc(C(=O)COC(=O)c2cccnc2Cl)c(C)n1C	none
O=C(COc1ccc(F)cc1Br)NCc1ccccn1	esBAF inh inconclusive (no result: MITF act, Wnt act)
Cn1c(CNc2ccc(Cl)cc2)nc2ccccc21	esBAF inh inconclusive (no result: MITF act)
C[C@H](O)C#Cc1cnc2c(c1)C(=O)N([C@@H](C)CO)C[C@@H](C)[C@@H](CN(C)C(=O)c1ccccc1F)O2	none (no result: Vif inh, PvdQ inh, MITF act, N-glyco inh, Wnt act)
Cc1cc(C)cc(-n2nnc(C(=O)NCc3ccco3)c2N)c1	none (no result: MITF act, Wnt act)
O[C@@H]1COC(Nc2ccc(N=Nc3ccccc3)cc2)C[C@@H]1O (stereo partly drawn)	Wnt act 46 (no result: Vif inh, esBAF inh, PvdQ inh, MITF act, N-glyco inh)
Cc1cccnc1NC(=O)COc1ccc2c(c1)CCC2	esBAF inh 57, MITF act 100
CCOc1ccc(C(=O)N2CCc3ccccc32)cc1	esBAF inh 50 (no result: MITF act)
